Compound activity deposited in PubChem BioAssay by several laboratories.
In the library only some 2.2% were active in any assay of this set; here they are far more common.
Myeloid diff MLP: myeloid differentiation induction | ER-HoxA9 myeloid progenitors, lysozyme-GFP differentiation, flow cytometry | calls only at 10 µM | 360,000 tested, 1% active | AID 624256;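 active means normalized GFP-positive differentiation at or above the plate's own cutoff, the solvent-only control mean plus 3 SD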;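 further: cells exposed to compound for four days before flow analysis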
beta cell repl: MIN6 beta-cell proliferation induction | MIN6 cells proliferation, ATPlite luminescence, 48 h; cells starved in 0.2% serum; 100% = growth in 10% serum | proliferation, % at 10 µM | 330,000 tested, 0.29% active | AID 2380;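 active means compounds whose signal lies at least 3.5 SD above the mean of all wells on their plate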;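 further: 0% = DMSO-treated cells in low-serum medium and 100% = 10% serum control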
iPSC survival up: hiPSC single-cell survival enhancement. ATPlite luminescence; 100% = ROCK inhibitor wells, 0% = DMSO. survival enhancement, % at 20 µM. 360,000 tested, 0.044% active. AID 602274; in the data active means survival enhancement above about 18%;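 further: cells exposed to compounds for 16 hours before the ATP read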
ABCB6 inh MLPCN: blocks the human ABCB6 transporter; K562-ABCB6 porphyrin accumulation, flow cytometry, 1 h; hits give low values; fluorescence ratio to DMSO, % at 10 µM; 360,000 tested, 0.19% active; Q9NP58;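 active means fluorescence ratio to DMSO below 75%, the collection mean minus 3 SD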;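 further: signal is porphyrin accumulated inside mitochondria; 100% equals median channel fluorescence of DMSO control wells; lower ratio means ABCB6 inhibition with less porphyrin fluorescence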
Target sequence (Q9NP58 whole entry, looked up): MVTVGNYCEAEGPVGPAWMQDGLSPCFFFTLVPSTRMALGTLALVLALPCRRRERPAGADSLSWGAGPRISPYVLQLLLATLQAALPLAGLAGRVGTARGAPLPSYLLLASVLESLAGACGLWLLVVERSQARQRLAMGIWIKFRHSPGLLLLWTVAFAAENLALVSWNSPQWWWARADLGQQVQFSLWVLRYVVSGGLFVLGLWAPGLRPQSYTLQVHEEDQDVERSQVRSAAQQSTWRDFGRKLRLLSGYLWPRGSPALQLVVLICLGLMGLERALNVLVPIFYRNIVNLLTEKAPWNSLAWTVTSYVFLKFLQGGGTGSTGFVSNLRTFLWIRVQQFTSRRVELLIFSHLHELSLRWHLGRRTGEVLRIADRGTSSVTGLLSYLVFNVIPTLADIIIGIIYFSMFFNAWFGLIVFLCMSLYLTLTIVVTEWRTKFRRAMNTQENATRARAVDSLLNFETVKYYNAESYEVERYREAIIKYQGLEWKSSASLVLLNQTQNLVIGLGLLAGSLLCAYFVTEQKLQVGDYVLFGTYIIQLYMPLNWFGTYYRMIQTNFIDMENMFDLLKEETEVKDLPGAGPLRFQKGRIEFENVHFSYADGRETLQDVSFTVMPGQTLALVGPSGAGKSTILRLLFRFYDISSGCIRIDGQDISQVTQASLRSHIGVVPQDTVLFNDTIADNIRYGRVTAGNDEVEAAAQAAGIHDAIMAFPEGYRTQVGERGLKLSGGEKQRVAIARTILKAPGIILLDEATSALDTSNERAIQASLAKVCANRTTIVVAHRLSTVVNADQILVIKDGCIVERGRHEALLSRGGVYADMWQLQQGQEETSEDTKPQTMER
Cardio protect: modulators protecting cardiomyocytes from myocardial damage; H9c2 cardiomyocytes, H2O2 injury protection, ATPLite, 2 h; protection from H2O2 cell death, % at 20 µM; 360,000 tested, 0.63% active;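 active means compounds giving at least 50% protection of heart cells from peroxide-induced death in the single-dose screen, raw or plate-pattern-corrected value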;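 further: 0% = DMSO wells with peroxide and 100% = DMSO wells without peroxide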
ABCB6 blocker 1: blocks the human ABCB6 transporter | K562-ABCB6 porphyrin accumulation, flow cytometry, 1 h; hits give low values | AID 602430 | shares compounds with ABCB6 inh MLPCN | 700 tested, under 10 active | ratio response (% of DMSO), % at 10 µM;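 active means repeat-averaged ratio response below 75% of DMSO, the collection mean minus 3 SD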;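 further: median porphyrin fluorescence at 575 nm with 488 nm excitation from mitochondria; lower ratio means less porphyrin signal so ABCB6 inhibition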
* hit, by the source's call; i = inactive; ? = inconclusive; · = not tested or not shown.

SMILES	Myeloid diff MLP	beta cell repl	iPSC survival up	ABCB6 inh MLPCN	Cardio protect	ABCB6 blocker 1
COc1ccc(OC)c2sc(NC(=O)C3=COCCO3)nc12	i	0	1	90	7	·
Cc1ccc2[nH]c(=O)c(CN(Cc3cccs3)Cc3nnnn3Cc3ccccc3)cc2c1	i	-4	-1	40*	-1	103
O=C1NC(=O)/C(=C\c2cn(CC(=O)N3CCOCC3)c3ccccc23)S1	i	-2	2	101	-1	·
CCN(CC)C(=O)CSc1nc(O)c(Cc2ccccc2)c(=O)n1-c1ccccc1	i	-1	-1	57*	10	100
Cc1ccc(/C=C/C(=O)c2c(C)cc(C)[nH]c2=O)cc1	i	0	-3	104	4	·
COc1cccc(CN(CC(=O)NCC2CCCO2)C(=O)CCC(=O)Nc2cc(C)on2)c1 (configuration not stated)	i	-2	-1	73*	5	102
COc1cc2c(cc1OC)C1Cc3ccc(OC)c(OC)c3CN1CC2 (configuration not stated)	i	-2	0	113	3	·
O=C(Nc1ccc(NC(=O)C2CC2)nc1)c1cccnc1	i	1	0	68*	15	102
COc1cccc(NC(=O)N(Cc2ccco2)C(C)c2cccs2)c1 (configuration not stated)	i	2	1	73*	2	106
Cc1ccsc1CNC(=O)C1(C)CCN1C(C)C (configuration not stated)	i	·	-2	71*	4	100
Cc1cc(C(=O)COc2ccc(Br)cc2F)c(C)n1CC1CCCO1 (configuration not stated)	i	·	-2	71*	3	97
OCCNc1c2ccccc2nc2c(F)c(F)c(F)c(F)c12	·	·	0	71*	-28	109
Cc1cccc(N2CCN(C(=O)CCN3C(=O)C4C5C=CC(C5)C4C3=O)CC2C)c1 (configuration not stated)	i	-2	0	67*	14	96
Cn1c(=O)c(C(=O)COC(=O)c2cc(-c3ccco3)nc3ccccc23)c(N)n(Cc2ccccc2)c1=O	·	-6	·	·	·	·
CCCCn1cnc2c(cnn2-c2ccc(Cl)cc2)c1=O	·	-2	-3	62*	-7	97
COc1ccc(-c2c[n+]3c(n2-c2ccccc2)SCC3)cc1OC	i	-2	0	98	1	·
Cc1ccc(O)c(NC2=C(Cl)C(=O)N(Cc3ccccc3)C2=O)c1	i	·	-2	74*	-7	107
COc1ccc(N2CCN(c3n[nH]c(N)n3)CC2)cc1	i	0	1	97	0	·
CC(C)N(C(=O)[C@H]1C[C@H](CC(=O)NCCCN(C)C)C(=O)N2CCc3c([nH]c4cc(-c5ccco5)ccc34)[C@]12C)C(C)C	i	·	-4	100	3	·
O=c1[nH]c(-c2ccccc2F)nc2c1sc(=S)n2Cc1ccccc1	i	-6	-3	105	-30	·
CNC(=O)COC(=O)c1ccc(Cl)c(S(N)(=O)=O)c1	i	-3	-1	97	1	·
CCOC(=O)CSc1nnc(NC(=O)c2cc([N+](=O)[O-])cc([N+](=O)[O-])c2)s1	i	-5	0	74*	-4	97
O=C(CC(c1ccccc1)(c1ccccc1)c1ccccc1)N[C@@H](Cc1ccccc1)C(=O)O	i	-2	4	95	8	·
Cc1ccc(S(=O)(=O)N(CCO)c2cc3c(s2)CCCC3)cc1	i	-2	0	99	-12	·
CCOC(=O)Cc1nnc(NC(=O)C(CC)Sc2nnc3c4ccccc4n(C)c3n2)s1 (configuration not stated)	i	-3	3	74*	-2	100
SMILES	Myeloid diff MLP	beta cell repl	iPSC survival up	ABCB6 inh MLPCN	Cardio protect	ABCB6 blocker 1
O=C(NCCc1c[nH]c2ccccc12)C1CCN(S(=O)(=O)c2ccccc2)CC1	i	5	0	98	4	·
COC(=O)C1C(=O)C2=C(CC1C)NC(C)=C(C(=O)OC(C)C)C2c1ccc(OC)c(O)c1 (configuration not stated)	i	0	2	73*	2	101
CCOC(=O)c1ccc(S(=O)(=O)N2CC(=O)Nc3ccccc32)cc1	i	-6	0	68*	0	106
COc1ccc(NC(=O)CN2CCC(NC(=O)C3CCCCC3)CC2)cc1	i	0	-1	68*	-5	98
COC(=O)c1ccccc1NC(=O)c1noc2c1CC(C(C)(C)C)CC2 (configuration not stated)	i	-1	-3	69*	0	100
Cn1cc(/C=N/n2cnc3scc(-c4ccc(Cl)cc4)c3c2=O)c2ccccc21	?	-5	1	95	1	·
O=C(CCCCCNc1nc(=S)[nH]c2ccccc12)N1CCN(c2ccccn2)CC1	i	0	0	74*	16	100
O=C1C=CC(=O)N1c1ccccc1N1C(=O)C=CC1=O	i	·	-3	98	-18	·
COC(=O)COc1ccc2c(-c3ccc(OC)cc3)cc(=O)oc2c1	i	-3	-2	101	2	·
CCCC(=O)Nc1ccc2c(c1)Cc1ccccc1-2	i	-2	-1	73*	-1	99
CCOc1ccc(C(=O)N[C@H](C(=O)Nc2ccc(OC)c(S(=O)(=O)N3CCOCC3)c2)C(C)C)cc1	i	0	-1	73*	6	99
O=S(=O)(NCc1ccccc1Cl)c1ccc(-n2cnnn2)cc1	i	-4	0	82	-1	·
COC(=O)C1=C(O)/C(=C\c2ccc(OCC(=O)Nc3ccccc3OC)cc2)N=C1C	i	2	0	105	14	·
Oc1ccc(CNc2ccccc2)c2cccnc12	i	-2	-4	90	33	·
Cc1cccc(/C=C2\Sc3ccc(C(=O)N4CCC(C)CC4)cc3N(C)C2=O)c1	?	-8	0	13*	-7	102
O=C(Nc1ccc(F)c(Cl)c1)C1Cc2c(-c3cccc(F)c3)ccnc2O1 (configuration not stated)	i	·	-2	72*	-4	101
COc1ccccc1C1CCN(Cc2cccc3ccccc23)CC1	i	-7	0	68*	-6	99
CN(C)c1ccc(-c2ccnc3c2CC(C)(C(=O)Nc2ccc(F)c(Cl)c2)O3)cc1 (configuration not stated)	i	·	8	96	3	101
CCCCCN(C(=O)CCC(=O)OCC(=O)c1ccc(CCC)cc1)c1c(N)n(CCCC)c(=O)[nH]c1=O	i	-3	0	73*	-2	98
COC(=O)c1cccc(NC(=O)c2cc3ccccc3o2)c1	i	-2	-1	101	-7	·
COc1ccc2nc(SCC(=O)Nc3ccccc3)[nH]c2c1	i	-4	1	101	0	·
